# Counter-ions that a name gives are not always drawn.
# Tested on: Escherichia coli IAI1
# Assay: growth (OD595) fold change vs plate DMSO controls (fold change (ratio)); higher = more growth
# Conditions: incubation time: 27 h, anaerobic, 37 °C
# How it was run: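 Growth is the fold change relative to the median of plate DMSO controls. Readings came from anaerobic mGAM cultures in 96-well plates grown for 27 h at 37 °C and read at 595 nm. They were blank-subtracted, corrected for compound background with 20 µM compound solutions in water, and converted to OD with a calibration factor of 5. Values are means of 2 biological replicates, and fold changes above 1.5 were set to NA.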
row,SMILES,growth
1,NS(=O)(=O)c1cc2c(cc1C(F)(F)F)NCNS2(=O)=O [Hydroflumethiazide] (20 µM),1.05
2,Nc1nc(/C(=C/CC(=O)O)C(=O)N[C@@H]2C(=O)N3C(C(=O)O)=CCS[C@H]23)cs1 [Ceftibuten] (20 µM),1.06
3,O=C(O)Cc1ccc(-c2ccccc2)cc1 [Felbinac] (20 µM),1.01
4,Nc1nnc(-c2cccc(Cl)c2Cl)c(N)n1 [Lamotrigine] (20 µM),0.978
5,Nc1nc(=O)c2nc(CNc3ccc(C(=O)N[C@@H](CCC(=O)O)C(=O)O)cc3)cnc2[nH]1 [Folic acid] (20 µM),1.08
6,Nc1ccc(S(=O)(=O)NC(=O)c2ccccc2)cc1 [Sulfabenzamide] (20 µM),1.07
7,CCC(=O)O[C@]1(C(=O)SCF)[C@H](C)C[C@H]2[C@@H]3C[C@H](F)C4=CC(=O)C=C[C@]4(C)[C@@]3(F)[C@@H](O)C[C@@]21C [Fluticasone propionate] (20 µM),0.976
8,CCOC(=O)[C@H](CCc1ccccc1)N[C@@H](C)C(=O)N1[C@H](C(=O)O)C[C@@H]2CCC[C@@H]21 [Ramipril] (20 µM),0.984
9,CO/N=C(\C(=O)N[C@@H]1C(=O)N2C(C(=O)OCOC(=O)C(C)(C)C)=C(/C=C\c3scnc3C)CS[C@H]12)c1csc(N)n1 [Cefditoren Pivoxil] (20 µM),1.11
10,NC[C@H]1O[C@H](O[C@H]2[C@H](O[C@@H]3O[C@H](CO)[C@@H](O)[C@H]3O)[C@@H](O)[C@H](N)C[C@@H]2N)[C@H](N)[C@@H](O)[C@@H]1O [Ribostamycin sulfate salt] (20 µM),1.04
11,Brc1c(NC2=NCCN2)ccc2nccnc12 [Brimonidine L-tartrate] (20 µM),1.06
12,O=c1[nH]cnc2c1ncn2[C@H]1CC[C@@H](CO)O1 [Didanosine] (20 µM),1.03
13,NS(=O)(=O)Cc1noc2ccccc12 [Zonisamide] (20 µM),1.01
14,CN(C)CCC(c1ccc(Cl)cc1)c1ccccn1 (stereo not given) [Chlorpheniramine maleate] (20 µM),0.712
15,OCC(O)CN1CCN(c2ccccc2)CC1 (stereo not given) [Dropropizine] (20 µM),1.02
16,CC(=O)[C@H]1CC[C@H]2[C@@H]3CCC4=CC(=O)CC[C@]4(C)[C@H]3CC[C@]12C [Progesterone] (20 µM),1.02
17,CC(C)(C)NC(=O)[C@@H]1CN(Cc2cccnc2)CCN1C[C@@H](O)C[C@@H](Cc1ccccc1)C(=O)N[C@H]1c2ccccc2C[C@H]1O [Indinavir sulfate] (20 µM),1.01
18,c1ccc2c(c1)CCCC2C1=NCCN1 (stereo not given) [Tetrahydrozoline hydrochloride] (20 µM),0.997
19,O=[N+]([O-])c1ccc(O)c2ncccc12 [Nitroxoline] (20 µM),0.52
20,COCC(=O)O[C@]1(CCN(C)CCCc2nc3ccccc3[nH]2)CCc2cc(F)ccc2[C@@H]1C(C)C [Mibefradil hydrochloride] (20 µM),0.996
21,Nc1nc(Cl)nc2c1ncn2[C@H]1C[C@H](O)[C@@H](CO)O1 [Cladribine] (20 µM),0.974
22,CN(CCOc1ccc(CC2SC(=O)NC2=O)cc1)c1ccccn1 (stereo not given) [Rosiglitazone hydrochloride] (20 µM),1.15
23,C[C@@H](O)[C@H]1C(=O)N2C(C(=O)O)=C(S[C@@H]3CN[C@H](C(=O)N(C)C)C3)[C@H](C)[C@H]12 [Meropenem] (20 µM),0.0127
24,CNCCC=C1c2ccccc2C=Cc2ccccc21 [Norcyclobenzaprine] (20 µM),1.02
25,CCCCS(=O)(=O)N[C@@H](Cc1ccc(OCCCCC2CCNCC2)cc1)C(=O)O [Tirofiban hydrochloride] (20 µM),0.983
26,OC[C@H]1O[C@@H](n2cnc3cncnc32)[C@H](O)[C@@H]1O [Nebularine] (20 µM),0.971
27,CC1(C)S[C@@H]2[C@H](NC(=O)[C@H](N)c3ccccc3)C(=O)N2[C@H]1C(=O)O [Ampicillin trihydrate] (20 µM),0.431
28,Oc1ncnc2[nH]ncc12 [Allopurinol] (20 µM),0.942
29,CC(C)(C)c1ccc(C(=O)CCCN2CCC(OC(c3ccccc3)c3ccccc3)CC2)cc1 [Ebastine] (20 µM),1
30,CCOC(N)=O [Urethane] (20 µM),1.05

# — the supplement of paper PMC12494721
